Records with an inconclusive call do not appear. Activity calls are given as the source filed them. How the source made its calls: active means hit-call score of the fitted dose curve at least 0.9, where 1 is the maximum; inconclusive means response in the unintended direction; inactive means score below 0.9.
Key:
[1] = biological target: Cellular tumor antigen p53 (Homo sapiens) (UniProt P04637); test: TOX21_p53_BLA_p2_ratio: Tox21 HCT-116 p53 Agonism Beta-lactamase Assay, Ratio, Phase 2 (AID 2283592)
Cellular tumor antigen p53 (Homo sapiens), sequence (P04637 whole entry, looked up): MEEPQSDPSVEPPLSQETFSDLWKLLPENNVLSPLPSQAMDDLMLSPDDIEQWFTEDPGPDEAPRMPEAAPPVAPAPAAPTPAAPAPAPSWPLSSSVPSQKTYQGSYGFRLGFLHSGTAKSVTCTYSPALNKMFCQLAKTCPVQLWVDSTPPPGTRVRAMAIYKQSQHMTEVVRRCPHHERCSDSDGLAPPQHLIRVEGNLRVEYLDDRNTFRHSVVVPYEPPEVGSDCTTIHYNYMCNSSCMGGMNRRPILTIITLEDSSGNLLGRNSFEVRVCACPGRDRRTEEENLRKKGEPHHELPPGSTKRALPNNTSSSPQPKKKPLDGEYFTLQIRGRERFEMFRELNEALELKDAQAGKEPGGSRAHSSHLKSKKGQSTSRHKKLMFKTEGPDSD
Procedure, shortened: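 In this cell-based reporter format, HCT116 cells were dosed with chemicals delivered from DMSO by 217-fold dilution and incubated 16 h at 37C. Emission at 460 and 530 nm after 2 h CCF4-AM loading provided the ratio, fitted upward versus DMSO.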

[2] = biological target: Cellular tumor antigen p53 (Homo sapiens) (UniProt P04637); test: TOX21_p53_BLA_p3_ratio: Tox21 HCT-116 p53 Agonism Beta-lactamase Assay, Ratio, Phase 3 (AID 2283596)
Procedure, shortened: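 HCT116 p53-bla cells (4000/well) given compound in DMSO (217-fold dilution) after 5 h, incubated 16 h at 37C. CCF4-AM substrate 2 h at room temperature; 460/530 nm emission ratio, gain fitted against DMSO.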

[3] = biological target: Cellular tumor antigen p53 (Homo sapiens) (UniProt P04637); test: TOX21_p53_BLA_p5_ratio: Tox21 HCT-116 p53 Agonism Beta-lactamase Assay, Ratio, Phase 5 (AID 2283599)
Procedure, shortened: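 Beta-lactamase reporter ratio (blue 460 nm over green 530 nm, 405 nm excitation) after 2 h CCF4-AM loading, in HCT-116 cells exposed 16 h at 37 C to compounds pinned at 217-fold dilution. Increases relative to DMSO baseline scored.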

[4] = TOX21_p53_BLA_p5_viability: Viability Assessment in the Tox21 HCT-116 p53 Agonism Beta-lactamase Assay, Phase 5 (AID 2283600)
Procedure, shortened: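 Compounds, pinned from DMSO at 217-fold dilution, were left on the cells for 16 h. The viability endpoint was ATP content measured by CellTiter-Glo luminescence, where falling signal reflects cytotoxicity.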

[5] = biological target: Cellular tumor antigen p53 (Homo sapiens) (UniProt P04637); test: TOX21_p53_BLA_p4_ratio: Tox21 HCT-116 p53 Agonism Beta-lactamase Assay, Ratio, Phase 4 (AID 2283601)
Procedure, shortened: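 Signal is the blue/green (460nm/530nm) ratio of cleaved versus uncleaved CCF4-AM substrate, read after 2 h substrate loading. Cells were HCT116 carrying the p53-responsive beta-lactamase reporter, dosed 16 h at 37C, 5% CO2; CellTiter-Glo measured in parallel.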

[6] = TOX21_TRB_BLA_Antagonist_Followup_viability: Viability Assessment in the Tox21 Thyroid Hormone Receptor beta Antagonism Beta-lactamase (BLA) Follow-Up Assay (AID 2283961)
Procedure, shortened: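 Viability read as CellTiter-Glo ATP luminescence (loss of signal = cytotoxicity) in the same plates as the TRβ-bla readout. TRβ-LBD/GAL4 UAS-bla HEK293T cells were exposed to compounds, 11 concentrations in triplicate, for 18 h at 37C/5% CO2.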

Row | Structure (SMILES) | outcome [1] | outcome [2] | outcome [3] | outcome [4] | outcome [5] | AC50 [2] | outcome [6]
1 | NC(=O)Cc1cccc2ccccc12 | inactive | inactive | inactive | inactive | inactive | – | –
2 | CCCOc1ccc2nc(NC(=O)OC)[nH]c2c1 | inactive | – | inactive | – | inactive | 240 nM (active) | –
3 | COc1cc2nc(N3CCN(C(=O)c4ccco4)CC3)nc(N)c2cc1OC | inactive | inactive | inactive | – | inactive | – | –
4 | O=C(O)COc1ccccc1/C=N/NC(=O)c1ccncc1 | inactive | inactive | inactive | inactive | inactive | – | –
5 | O=C1c2ccccc2C(=O)C1c1ccccc1 | inactive | inactive | inactive | – | inactive | – | –
6 | C#C[C@]1(O)CC[C@H]2[C@@H]3CCC4=CC(=O)CC[C@@H]4[C@H]3C(=C)C[C@@]21CC | inactive | inactive | inactive | – | inactive | – | inactive
7 | CN(C)CCN(Cc1ccc(Cl)cc1)c1ccccn1 | inactive | inactive | inactive | – | inactive | – | –
8 | FC1(F)C(F)(F)C(F)(F)C2(F)C(F)(F)C(F)(F)C(F)(F)C(F)(F)C2(F)C1(F)F (configuration not stated) | inactive | inactive | inactive | – | inactive | – | –
9 | NC1CCN(c2nc3c(cc2F)c(=O)c(C(=O)O)cn3-c2ccc(F)cc2F)C1 (configuration not stated) | inactive | inactive | inactive | – | inactive | – | –
10 | NC(=O)CC[C@@H](N)C(=O)O | inactive | inactive | inactive | inactive | inactive | – | –
11 | Nc1ncnc2c1ncn2[C@@H]1O[C@H](COP(=O)(O)O)[C@@H](O)[C@H]1O | inactive | inactive | inactive | – | inactive | – | –
12 | CNCC(=O)N[C@@H](CCCN=C(N)N)C(=O)N[C@H](C(=O)N[C@@H](Cc1ccc(O)cc1)C(=O)N[C@H](C(=O)N[C@@H](Cc1cnc[nH]1)C(=O)N1CCC[C@H]1C(=O)N[C@@H](C)C(=O)O)C(C)C)C(C)C | inactive | inactive | inactive | – | inactive | – | –
